Reference: PubChem BioAssay AID488969 (Vanderbilt High Throughput Screening Facility, 2010)
The full ranking holds about 110,000 compounds; the median of “z-score” is about -0.1, and the highest 2% start at about 2. Shown is part of a subset that was picked to be rich in the highest values. The source made the active and inactive calls.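 The calls were made as follows: active = z-score in the third read window above 3 or below -3; inactive = the rest.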

target: Metabotropic glutamate receptor 8 (Rattus norvegicus) (UniProt P70579); test: rat mGluR8 modulators via GIRK flux, primary screen, cell-based, thallium flux, HTS (AID 488969); conditions: HEK293 rat mGluR8, GIRK (G protein-gated inwardly rectifying potassium channel) thallium flux, FluoZin2; at 10 µM; stronger effect = higher value; submaximal glutamate (EC20) added with thallium
Sequence (P70579 whole entry, looked up): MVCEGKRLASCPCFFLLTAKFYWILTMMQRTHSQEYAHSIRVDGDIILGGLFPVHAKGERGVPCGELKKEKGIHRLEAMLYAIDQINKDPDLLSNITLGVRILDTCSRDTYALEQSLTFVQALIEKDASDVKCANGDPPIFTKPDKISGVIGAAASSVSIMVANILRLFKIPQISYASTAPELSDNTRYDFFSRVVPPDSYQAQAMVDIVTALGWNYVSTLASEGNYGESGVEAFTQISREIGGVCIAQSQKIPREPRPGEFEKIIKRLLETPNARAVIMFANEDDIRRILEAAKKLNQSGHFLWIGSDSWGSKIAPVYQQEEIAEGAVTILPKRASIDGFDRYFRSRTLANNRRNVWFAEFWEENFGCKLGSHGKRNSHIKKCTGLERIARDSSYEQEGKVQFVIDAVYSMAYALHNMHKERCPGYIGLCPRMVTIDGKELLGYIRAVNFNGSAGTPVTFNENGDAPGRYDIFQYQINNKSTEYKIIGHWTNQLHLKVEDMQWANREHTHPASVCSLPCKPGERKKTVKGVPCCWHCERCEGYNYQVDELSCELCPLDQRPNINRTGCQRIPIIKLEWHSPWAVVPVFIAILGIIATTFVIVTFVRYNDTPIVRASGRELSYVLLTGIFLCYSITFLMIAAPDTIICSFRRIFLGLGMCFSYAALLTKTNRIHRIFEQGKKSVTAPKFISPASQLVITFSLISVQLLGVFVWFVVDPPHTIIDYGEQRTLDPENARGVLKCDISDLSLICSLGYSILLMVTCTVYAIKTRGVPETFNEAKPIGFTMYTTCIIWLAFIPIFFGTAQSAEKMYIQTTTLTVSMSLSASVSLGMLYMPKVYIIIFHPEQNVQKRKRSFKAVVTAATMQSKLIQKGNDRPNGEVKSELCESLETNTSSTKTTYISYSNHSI

| Structure (SMILES) | z-score |
| --- | --- |
| CC1=CC(=O)OC1Cc1ccncc1 (configuration not stated) | 14.2 (active) |
| CN(C)S(=O)(=O)N1CCN(C(=O)N2CCCCCC2)CC1 | -0.197 |
| O=C(N/N=C\c1ccc([N+](=O)[O-])s1)c1cncc(Br)c1 | -0.156 |
| CCOC(=O)N1CCN(C(=O)c2cc3cc(Br)ccc3oc2=O)CC1 | -0.271 |
| C=CCn1c(COc2ccc(Cl)cc2)nnc1SCC(=O)N1CC(=O)Nc2ccccc21 | -0.735 |
| CCC(Cc1ccccc1)NC(=O)C1CCC(CNc2c(N3CCCC3)c(=O)c2=O)CC1 (configuration not stated) | 0.312 |
| CCOC(=O)N1CCC(n2c(=S)[nH]c3ccccc3c2=O)CC1 | 0.582 |
| OC(CSc1ccccc1Cl)CN1CCN(c2ccc(F)cc2)CC1 (configuration not stated) | -0.618 |
| CCCC(=O)OCC(=O)Nc1ccccc1Sc1ccccc1 | -0.604 |
| Cc1cc(C)cc(-n2c(SCC(=O)Nc3cccc(S(=O)(=O)NC4=NCCCCC4)c3)nc3ccccc3c2=O)c1 | -0.139 |
| Cn1c(C(=O)NCCCN2CCOCC2)cc2c(=O)n(C)c3ccccc3c21 | 0.0335 |
| O=c1[nH]c2ccc(Cl)cc2c(-c2ccccc2)c1N1CCN(CCO)CC1 | 0.464 |
| COc1ccc2nc(C)cc(SCC(=O)N/N=C/c3ccccc3)c2c1 | 0.834 |
| CCn1c(SCc2nc(-c3ccc(OC)c(OC)c3)no2)nnc1-c1cccs1 | -1.5 |
| O=C(NNS(=O)(=O)c1cc(Cl)cc(Cl)c1)c1sccc1-n1cccc1 | 1.93 |
| O=C(Nc1nc2ccc(Cl)cc2s1)c1ccc(Br)o1 | 6.8 (active) |
| CS(=O)(=O)N(Cc1ccccc1)c1ccc(C(=O)NC2CCCCC2O)cc1 (configuration not stated) | 0.252 |
| c1ccc(-c2nc(CSc3n[nH]c(-c4cccs4)n3)cs2)cc1 | 0.259 |
| Cn1c(SCc2nc(-c3ccc(Cl)cc3)no2)nnc1-c1ccco1 | 0.0893 |
| CCN(CC)S(=O)(=O)c1ccc(C(=O)NCc2n[nH]c(=S)n2-c2ccccc2OC)cc1 | -0.0139 |
| CC1CCCCN1CCn1c(=S)[nH]c2ncccc2c1=O (configuration not stated) | 1.22 |

| Structure (SMILES) | z-score |
| --- | --- |
| Cc1cccc2sc(NC(=O)C3CCCO3)nc12 (configuration not stated) | -0.212 |
| CC(C)NC(=S)NN(c1ccccc1)c1ccccc1 | 2.38 |
| Cc1cc(C)cc(NS(=O)(=O)c2ccc3oc(=O)ccc3c2)c1 | 2.23 |
| CC(Sc1ccc(Cl)cc1)C(=O)Nc1ccc(S(=O)(=O)N2CCOCC2)cc1 (configuration not stated) | 0.967 |
| O=C(Nc1nc(=O)c2ccccc2s1)c1ccc(F)cc1 | 16.3 (active) |
| CCOC(=O)C(CC)n1cnc2c(nnn2-c2ccc(C)cc2)c1=O (configuration not stated) | -0.636 |
| O=C(CSC1=Nc2ccccc2C2=NC(c3ccccc3)C(=O)N12)NCC1CCCO1 (configuration not stated) | 2.65 |
| COc1ccc(-c2nnc(SCC(=O)Oc3ccc(C)cc3)o2)cc1 | -0.915 |
| COc1cccc2sc(NC(=O)c3ccc(Br)s3)nc12 | 0.601 |
| COc1cc(S(=O)(=O)N2CCOCC2)ccc1NC(=O)COC(=O)CC12CC3CC(CC(C3)C1)C2 | 0.016 |
| COc1ccc(OC)c(NC(=O)CSc2nnc(Cn3nnc4ccccc43)n2C)c1 | -0.116 |
| CCCCN(CCCC)c1nc2ccccc2nc1C(C#N)C(=O)NCCCOC (configuration not stated) | 6.64 (active) |
| CCCc1nc(SCC(=O)c2ccccc2)c2c(=O)n(C)c(=O)n(C)c2n1 | 0.819 |
| CCOC(=O)c1ccc(NC(=O)Cn2nnc(-c3ccccc3F)n2)cc1 | -0.121 |
| O=C(CNC(=O)c1ccccc1)NCC1COc2ccccc2O1 (configuration not stated) | 0.11 |
| CC(C)C(NC(=O)C1CCCCC1)C(=O)Nc1ccncc1 (configuration not stated) | 0.244 |
| CCOC(=S)NC(=O)c1sc2ccccc2c1Cl | 11.1 (active) |
| CCN(c1nc(C)cc(OC)n1)S(=O)(=O)c1ccccc1 | -0.243 |
| Cc1ccc2c(c1)c(=O)c(Br)c(C)n2Cc1ccccc1 | -0.0481 |
| CCOC(=O)C=Nc1c(N)n(C)c(=O)n(C)c1=O | 2.44 |
| C/C(=N\NC(=O)c1cccc(F)c1)c1ccc(Br)s1 | 7.29 (active) |

| Structure (SMILES) | z-score |
| --- | --- |
| Cc1ccc(N=Nc2c(N)[nH]n3c(=O)c4c(nc23)CCCC4)cc1 | -0.696 |
| COc1cccc(NC(=O)COc2ccc(C)cc2)c1 | 4.04 (active) |
| CC(CNCC1CCCO1)COc1cccc2ccccc12 (configuration not stated) | 0.285 |
| CCc1cc(-c2n[nH]c(=S)n2CC)cs1 | -0.194 |
| O=C(NCC(=O)N(Cc1ccccc1)C(C(=O)NC1CCCC1)c1cccnc1)c1ccco1 (configuration not stated) | -0.0981 |
| FC(F)(F)c1ccc(Cl)c(NC(=S)N/N=C/c2ccccc2C(F)(F)F)c1 | 1.14 |
| Cc1ccccc1-c1n[nH]c(=S)o1 | 0.676 |
| O=C(NC(=S)N1CCN(c2ccc([N+](=O)[O-])cc2)CC1)c1ccc(F)cc1 | 9.01 (active) |
| CCn1c(C)c(C2=CCN(S(=O)(=O)c3ccc(C)cc3)CC2)c2ccccc21 | 0.0891 |
| O=C(CSc1ccc2ccccc2c1Br)Nc1cccc(S(=O)(=O)NC2=NCCCCC2)c1 | 14.5 (active) |
| CC(=O)Oc1ccc2c(c1)cc(C)n2C | 0.458 |
| CC1CCN(c2cc(N3CCOCC3)c([N+](=O)[O-])cc2F)CC1 | 2.53 |
| O=C(O)c1ccc(NC(=S)NC(NC(=O)c2ccco2)C(Cl)(Cl)Cl)cc1 (configuration not stated) | -0.0488 |
| COc1ccc(OC)c(C(=O)COC(=O)C2CC3CCCC(C2)C3=O)c1 (configuration not stated) | 1.3 |
| CCOC(=O)CSc1cc(CS(=O)c2ccc(Cl)cc2)nc(-c2ccccc2)n1 (configuration not stated) | 0.0352 |
| COC(=O)COc1ccc(S(=O)(=O)N2CCc3ccccc3C2)cc1 | -0.687 |
| Cc1cc(CC(C)C)n(-c2nc3ccccc3c(=O)n2OCC(N)=O)n1 | 3.83 (active) |
| CNc1nc(Cl)nc(NC(C)(C)C)n1 | 7.77 (active) |
| CCc1ccc(/C=N/NC(=S)NCCc2ccccc2)cc1 | 0.0899 |
| CC(C)(C)Nc1nc(N2CCCC2)nc(N2CCCC2)n1 | -0.14 |
| Cn1c(O)c(N=NC(=O)CNC(=O)c2ccco2)c2ccccc21 | -0.2 |

| Structure (SMILES) | z-score |
| --- | --- |
| CCOC(=O)c1c(NC(=O)C2C3C=CC(C3)C2C(=O)O)sc2c1CCC(CC)C2 (configuration not stated) | 3.71 (active) |
| Cc1ccnc(N2CCC(C(=O)NNC(=O)COc3cccc4ccccc34)CC2)n1 | 0.336 |
| O=C(Nc1ccc([N+](=O)[O-])cn1)c1cc(-c2cccc(Cl)c2)nc2ccccc12 | -0.658 |
| CC1CC(C)CN(Cc2nc(N)nc(Nc3ccccc3)n2)C1 (configuration not stated) | 0.639 |
| COc1cc2c(=O)n(Cc3ccccc3)c(=O)n(CC(=O)NCCc3ccccc3)c2cc1OC | -0.669 |
| CCCNC(=O)C(Cc1ccccc1)NS(=O)(=O)c1ccc2c(c1)CCC(=O)N2 (configuration not stated) | 0.179 |
| Cc1cccc(NC(=S)NNC(=O)c2ccco2)c1 | 0.0496 |
| Cc1nc(SCC(=O)NCc2ccco2)c2c(C)c(C)sc2n1 | -0.0392 |
| C=C(C)c1cccc(C(C)(C)NC(=O)Nc2ccc(C)cn2)c1 | -0.34 |
| O=C(CCC1CCCC1)NC1CCCCC1 | -0.0138 |
| Cc1ccc(N2C(=O)CCSC23C(=O)Nc2ccccc23)cc1 (configuration not stated) | -0.0429 |
| CCn1c(-c2ccc(C)cc2)n[nH]c1=S | -0.192 |
| Cc1scc(-c2n[nH]c(=S)n2C(C)c2ccccc2)c1C (configuration not stated) | -1.43 |
| COc1cc(C2N(c3ccc(F)cc3)C(=O)C3CCCN32)cc(OC)c1OC (configuration not stated) | 0.416 |
| Cc1nn(-c2ccccc2)c(C)c1/C=N/NC(=O)CSc1nnc(-c2ccccc2)n1-c1ccc(Cl)cc1 | 0.0544 |
| c1nc(NCC2CCCO2)c2[nH]cnc2n1 (configuration not stated) | 0.26 |
| NC(=S)NNC(=O)Nc1ccc(Cl)c(Cl)c1 | 0.243 |
| CC(=O)NCCn1c(SCC(=O)NCC2CCCO2)nc2ccccc2c1=O (configuration not stated) | 0.564 |
| COc1cc(-n2c(C)nc3cc(C(=O)N4CCOCC4)ccc32)cc(OC)c1OC | -0.458 |
